Vif-A3F inh: inhibitors of Vif-A3F interaction | HeLa A3F-eYFP + Vif (tagged APOBEC3F with the HIV-1 protein that degrades it), YFP fluorescence increase | Potency, µM (top dose mostly 46.1 µM), inactives show at the highest dose activity, negative = active | 390,000 tested, 0.2% active | AID 602313; also: potency is read from the fitted curve at half-maximal effect; % of control where 0% means no effect; nearly all actives have a fitted effect of over 65% in size
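HeLa cells stably expressing Vif plus C-terminally eYFP-tagged A3F were seeded, incubated overnight at 37 deg C, dosed with compound, incubated overnight again at 37 deg C. Yellow fluorescence (Ex 488/Em 500-530) reported blocked Vif-mediated A3F-eYFP degradation.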
Vif-A3G inh: blocks the Vif interaction with human APOBEC3G; Potency, µM (doses to about 46.1 µM), for inactives: at the top dose activity, negative = active, usual class: inhibitors; AID 602310; Q9HC16; HeLa A3G-eYFP + Vif (tagged APOBEC3G with the HIV-1 protein that degrades it), YFP fluorescence, overnight; 410,000 tested, 0.076% active; also: potency is read from the fitted curve at half-maximal effect; % is scaled to controls: 0 for no effect and ±100 for the full control effect; nearly all actives have a fitted effect of over 60% in size
Target sequence (Q9HC16 whole entry, looked up): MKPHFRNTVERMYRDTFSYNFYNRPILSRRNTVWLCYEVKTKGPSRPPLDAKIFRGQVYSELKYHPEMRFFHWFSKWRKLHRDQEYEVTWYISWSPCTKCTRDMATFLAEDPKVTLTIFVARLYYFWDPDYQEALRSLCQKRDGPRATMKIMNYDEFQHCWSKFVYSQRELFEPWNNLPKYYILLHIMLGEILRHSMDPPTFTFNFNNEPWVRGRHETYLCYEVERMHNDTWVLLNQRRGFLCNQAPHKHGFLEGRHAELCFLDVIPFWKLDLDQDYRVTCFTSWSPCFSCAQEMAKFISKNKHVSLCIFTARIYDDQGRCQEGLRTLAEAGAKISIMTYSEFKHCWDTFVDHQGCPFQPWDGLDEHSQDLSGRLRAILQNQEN
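HeLa cells stably expressing Vif and C-terminally eYFP-tagged A3G, seeded overnight at 37 deg C, then exposed to compound by pintool overnight at 37 deg C. Rise in yellow fluorescence (Ex 488/Em 500-530, Acumen) marks blocked Vif-driven A3G degradation.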
Epigenetic derep: epigenetic control regulation, reporter derepression; Potency, µM (highest dose often 53.9 µM), without a hit: top-dose GFP activation, most hits filed as activators; AID 1865; 280,000 tested, 0.2% active; murine LDR cells, GFP reporter derepression, 30 h; also: potency is read from the fitted curve at half-maximal effect; % of control where 0% means no effect; nearly all actives have a fitted effect of over 60% in size
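Readout is the number of GFP-expressing murine LDR cells, counted by cytometry following washing. Cells were treated with compound for 30 h at 37 C; the stably integrated CMV-GFP locus is normally silent.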
LDHA inh: blocks human lactate dehydrogenase A; purified LDHA, NADH/diaphorase-resazurin fluorescence; hits give low values; 480,000 tested, 0.15% active; activity change, % (values are at about 110 or 230 µM); in the data active = activity change below about -30%; inconclusive = mostly about -25% to -30%;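 also: plate controls were DMSO wells for no effect and wells without enzyme for full effect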
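Remaining NADH was detected by diaphorase (0.133 mg/mL) converting 37 µM resazurin to fluorescent resorufin, read at 0 and 20 minutes. The preceding 5-minute room-temperature reaction used 2 nM LDHA, 0.2 mM sodium pyruvate and 0.06 mM NADH at pH 7.4.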
Anesthetic bind: binds horse apoferritin like a general anesthetic | apoferritin/1-aminoanthracene competitive binding, fluorescence | 350,000 tested, 0.074% active | Potency, µM (top dose mostly 77.5 µM), for inactives: top-dose activity change, negative = displacement, actives largely listed as inhibitors; also: potency is read from the fitted curve at half-maximal effect; % is scaled to controls: 0 for no effect and ±100 for the full control effect; nearly all actives have a fitted effect of over 20% in size
Target sequence (P02791 2-175 limits assumed): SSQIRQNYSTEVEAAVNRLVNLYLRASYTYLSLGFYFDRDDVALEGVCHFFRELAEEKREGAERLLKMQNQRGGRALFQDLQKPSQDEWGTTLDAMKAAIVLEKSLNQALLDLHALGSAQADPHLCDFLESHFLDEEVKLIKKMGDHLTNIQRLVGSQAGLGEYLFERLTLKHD
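Horse-spleen apoferritin (10 uM) was mixed with 50% saturated 1-aminoanthracene in PBS, exposed to compounds for 10 min at room temperature, and read for fluorescence (ex 380 nm, em 535 nm). Competitive displacement was fitted with a four-parameter Hill equation.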
Starred values were filed as active, the others as inactive; ? = inconclusive; · = not tested or not shown. This is a sample that favours compounds with a hit; in the whole collection about 0.49% have one here. Unless noted, calls follow the shape of the dose curve; as a rule, active = well fitted curve in the direction sought with a large enough effect; inconclusive = small, poorly fitted or top-dose-only effect, or another doubt; inactive = no such curve, though single readings can be large; an effect the other way counts as inactive or inconclusive.

SMILES | Vif-A3F inh | Vif-A3G inh | Epigenetic derep | LDHA inh | Anesthetic bind
C[C@H](CO)N1C[C@H](C)[C@@H](CN(C)S(=O)(=O)c2cccc(F)c2)OCc2cn(nn2)CCCC1=O | -9% | -4% | · | -34* | ·
Cc1cc(NC(=O)CSc2nc(C(C)C)nc3ccccc23)no1 | -6% | ? | -1% | -6 | -16%
Cc1ccc(Nc2nnc(-c3cc4c(ccc5ccccc54)oc3=O)s2)cc1 | 7% | 7% | -1% | -8 | -14%
Fc1ccc(NC(=S)Nc2ccc(Cl)cc2Cl)cc1 | 4% | 0% | 0% | -8 | -18%
CCCOC(=O)NC1C(NC(=O)OCCC)N(C)C(=O)N1C (configuration not stated) | 2% | 4% | -3% | -4 | -6%
Oc1[nH]c2ccccc2c1N=Nc1nncc2ccccc12 | 1% | -3% | 0% | 1 | 4%
CCOC(=O)C(NCCc1ccccc1F)(NC(=O)CC)C(F)(F)F (configuration not stated) | -1% | 1% | 1% | -4 | 2%
CCCN1C=CC(=CC=C(C#N)C#N)C=C1 | ? | 13µM* | 1% | -4 | 4%
Fc1ccc(-c2csc(Nc3cccc4ccccc34)n2)cc1 | · | · | · | 6 | ·
CCOc1ccc2cc(-c3nnc(Nc4ccccc4F)s3)c(=O)oc2c1 | ? | 6% | 3.5µM* | -11 | 2%
O=C(O)C(c1ccccc1)N1C(=O)/C(=C\c2ccc(-c3ccccc3Cl)o2)SC1=S (configuration not stated) | ? | -22% | · | -30* | 4%
CCOc1cc(/C=C2\CCC/C(=C\c3cc(Cl)c(O)c(OCC)c3)C2=O)cc(Cl)c1O | ? | 3.2µM* | ? | 8 | ?
Cc1cc(N(C)C)c(C)cc1/C=C/c1ccnc2ccccc12 | · | 14µM* | · | · | ·
O=c1c2ccccc2sn1-c1ccccc1 | -13% | -11% | -1% | ? | ?
Cc1n[nH]c(=S)n(/N=C/c2cccs2)c1=O | ? | 1% | 2% | -31* | 3%
COc1cccc(C(=O)N2CCN(C3CCN(Cc4ccccc4)CC3)CC2)c1 | · | · | 0% | · | -8%
NC(=O)C(Oc1ccc(F)cc1Cl)c1ccccc1 (configuration not stated) | · | · | · | 1 | ·
c1csc(CN2CCOCC2)c1 | -1% | -4% | 1% | -31* | -6%
CCC(CC)C(=O)OCC(=O)NC12CC3CC(CC(C3)C1)C2 | -1% | -1% | -2% | 2 | 6.3µM*
COC(=O)c1sc(NC(=O)c2ccco2)nc1C | -4% | -10% | -6% | -9 | -6%
O=C(N/N=C/c1ccc([N+](=O)[O-])o1)c1sc2ccccc2c1Cl | 8.9µM* | ? | 2% | 1 | 1%
CCOC(=O)/C=c1\s/c(=C\c2c(OCC)ccc3ccccc23)c(=O)n1CC(=O)NCC1CCCO1 (configuration not stated) | -19% | ? | -1% | -5 | -19%
Cc1cccc(C(=O)NNC(=O)C2CCCCC2)c1O | 0% | 0% | · | 1 | ·
CCOC(=O)c1c(CN(CC)CC)n(-c2ccccc2)c2ccc(O)cc12 | -2% | 13µM* | · | 4 | 0%
CC(CCc1ccco1)NC(=O)c1ccc(Cl)c(S(C)(=O)=O)c1 (configuration not stated) | · | · | · | -2 | ·
SMILES | Vif-A3F inh | Vif-A3G inh | Epigenetic derep | LDHA inh | Anesthetic bind
CCOC(=O)c1cccc(NC(=O)N2CC=C(c3c[nH]c4ccccc34)CC2)c1 | 5µM* | ? | ? | 3 | -13%
CCCCC(=O)N(C)c1c(CC)nc2c(OCC(=O)N3CCOCC3)cccn12 | · | 1% | · | -37* | ·
CCOc1ccc2nc(S(=O)(=O)NC(=O)C3(C)CCN3C(=O)c3cc(C)n(C)n3)sc2c1 (configuration not stated) | · | -2% | · | -67* | ·
Oc1cccc(C2c3[nH]c4ccccc4c3CCN2Cc2ccoc2)c1 (configuration not stated) | -14% | -11% | -1% | -121* | -8%
Cc1oc2cc(OC(=O)c3ccc(S(C)(=O)=O)cc3)ccc2c(=O)c1-c1ccccc1 | · | · | · | -2 | ·
Oc1csc(Cc2nc(-c3ccc4ccccc4c3)cs2)n1 | 2% | -1% | 11% | 1 | 83%
CCCCCCCCCS(=O)(=O)N/N=C/c1cccc([N+](=O)[O-])c1 | -5% | -5% | 2% | 2 | 7.1µM*
Cc1cccc(N2CCN(C(=O)Cn3c(-c4cccs4)cc4ccccc43)CC2)c1C | -2% | 2% | 0% | -8 | 1%
NS(=O)(=O)c1ccc(NC(=O)Cn2ncc3c2-c2ccccc2OC3)cc1 | -7% | 3% | 14% | -34* | 6%
Clc1ccccc1C1CC(c2ccccc2)=Nc2ccccc2N1 (configuration not stated) | 20µM* | -22% | 0% | -4 | -4%
Cc1cc(O)ccc1Nc1nc(-c2cccs2)cs1 | 0% | -11% | 1% | 0 | -22%
COc1ccc(NC(=O)c2sc3nc(C(F)(F)F)cc(C)c3c2N)cc1OC | 5.6µM* | -14% | 14µM* | 6 | 6%
Cc1ccc(NC(=S)N(CCN(C)C)C(C)c2ccco2)cc1C (configuration not stated) | 1% | 1% | -1% | -5 | -21%
CC(C)COc1ccc(C(=O)Nc2nonc2-c2ccc(OC(C)C)cc2)cc1 | · | · | · | -30* | ·
CC(NC1=CC(=O)c2cccnc2C1=O)C(O)c1ccccc1 (configuration not stated) | ? | 10µM* | · | 34 | ·
CC(=O)N(c1ccc(N(C(C)=O)S(=O)(=O)c2ccccc2)cc1)S(=O)(=O)c1ccccc1 | -6% | -1% | · | -66* | 0%
C[C@]12CCC[C@H](O1)c1c(cc3c(c1O)C(=O)c1c(O)cc(O)cc1C3=O)O2 | 8.9µM* | 5.6µM* | · | 3 | ·
CC(C)N1CCc2c(sc(NC(=O)c3ccc(S(=O)(=O)N4CCc5ccccc54)cc3)c2C(N)=O)C1 | 6.3µM* | 20µM* | ? | -1 | -22%
CCn1c2ccccc2c2cc(/C=C3/C=Cc4ccccc43)ccc21 | · | -23% | · | -55* | ·
Cc1ccc(C(=O)c2cn(CC(=O)NCc3ccccc3)c3nc(C)ccc3c2=O)cc1 | -30% | 0% | -1% | 1 | -1%
Nc1nnc(CC(=O)N/N=C/c2cccc([N+](=O)[O-])c2)s1 | -1% | 1% | -1% | 1 | -16%

Source: PubChem (National Center for Advancing Translational Sciences (NCATS))
